Test results taken from PubChem BioAssay (EPA / NIEHS).
Records with an inconclusive call do not appear. Some compounds were tested as several samples or in several runs, with calls that do not always agree. The source made the active and inactive calls. How the source made its calls, unless noted: active means hit-call score of the fitted dose curve at least 0.9, where 1 is the maximum; inconclusive means response in the unintended direction; inactive means score below 0.9.

Key:
[1] = target: human Peroxisome Proliferator-activated Receptor delta (PPARd), PPARD (gene 5467) (UniProt Q03181); experiment: ATG_PPARd_TRANS: Attagene TRANS-FACTORIAL HepG2 Assay for human Peroxisome Proliferator-activated Receptor delta (PPARd) (AID 2283002)
Sequence of human Peroxisome Proliferator-activated Receptor delta (PPARd), PPARD (gene 5467) (Q03181 whole entry, looked up, the tested form may be a part): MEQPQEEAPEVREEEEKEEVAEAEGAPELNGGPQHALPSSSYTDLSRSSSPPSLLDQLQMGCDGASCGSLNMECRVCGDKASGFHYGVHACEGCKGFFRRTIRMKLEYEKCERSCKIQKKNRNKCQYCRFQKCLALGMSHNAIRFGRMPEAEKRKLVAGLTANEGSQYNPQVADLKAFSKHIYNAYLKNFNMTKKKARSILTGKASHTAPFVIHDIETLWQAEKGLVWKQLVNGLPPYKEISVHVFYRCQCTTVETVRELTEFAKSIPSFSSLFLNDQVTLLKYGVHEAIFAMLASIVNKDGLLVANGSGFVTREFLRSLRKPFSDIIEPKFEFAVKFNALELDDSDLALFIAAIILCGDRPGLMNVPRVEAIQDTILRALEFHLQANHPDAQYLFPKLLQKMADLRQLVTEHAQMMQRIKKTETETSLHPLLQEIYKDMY
Outline: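 Fluorescence from capillary electrophoresis of labelled RT-PCR reporter fragments gives the signal; DMSO sets baseline. Cells: HepG2 transiently carrying GAL4-UAS reporter units plus chimeric nuclear receptor-Gal4 proteins, exposed to chemicals for 24 h.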

[2] = read-out: Intercellular Adhesion Molecule 1 (ICAM1), ICAM1 (gene 3383); experiment: BSK_3C_ICAM1: BioMAP Diversity Plus: 3C Assay for Intercellular Adhesion Molecule 1 (ICAM1) Biomarker Activity (AID 2283003; active means hit-call score of the fitted dose curve at least 0.9, where 1 is the maximum; inactive means score below 0.9); settings: primary human endothelial cells (HUVEC); actives raise or lower the signal
Outline: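 Human vascular endothelial primary cells, 3C conditions, 24 h treatment. ICAM-1 by ELISA.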

[3] = target: Nuclear receptor subfamily 1 group I member 2 (Homo sapiens) (UniProt O75469); experiment: ATG_PXR_TRANS: Attagene TRANS-FACTORIAL HepG2 Assay for human Pregnane X Receptor (PXR) (AID 2283008)
Sequence of Nuclear receptor subfamily 1 group I member 2 (Homo sapiens) (O75469 whole entry, looked up, the tested form may be a part): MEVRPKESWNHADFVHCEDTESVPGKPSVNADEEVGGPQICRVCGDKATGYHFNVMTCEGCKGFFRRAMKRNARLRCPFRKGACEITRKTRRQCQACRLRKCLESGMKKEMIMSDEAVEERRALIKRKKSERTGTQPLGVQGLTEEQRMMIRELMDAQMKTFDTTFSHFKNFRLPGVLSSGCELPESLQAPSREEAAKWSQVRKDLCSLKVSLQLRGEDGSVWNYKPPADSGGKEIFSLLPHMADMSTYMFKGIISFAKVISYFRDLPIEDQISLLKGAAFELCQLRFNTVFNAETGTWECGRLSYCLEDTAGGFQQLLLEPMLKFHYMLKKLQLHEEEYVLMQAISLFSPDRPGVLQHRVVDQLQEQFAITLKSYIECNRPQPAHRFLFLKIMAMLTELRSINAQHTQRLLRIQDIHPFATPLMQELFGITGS
Outline: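 HepG2 cells transiently transfected with multiple reporter units, here a PXR-GAL4 chimera driving a GAL4-UAS reporter; 24 h compound exposure. Reporter mRNA measured by RT-PCR, FAM labelling and capillary electrophoresis; gain of signal fitted against DMSO baseline.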

[4] = target: human RAR-related Orphan Receptor beta (RORb), RORB (gene 6096) (UniProt Q92753); experiment: ATG_RORb_TRANS: Attagene TRANS-FACTORIAL HepG2 Assay for human RAR-related Orphan Receptor beta (RORb) (AID 2283010)
Sequence of human RAR-related Orphan Receptor beta (RORb), RORB (gene 6096) (Q92753 whole entry, looked up, the tested form may be a part): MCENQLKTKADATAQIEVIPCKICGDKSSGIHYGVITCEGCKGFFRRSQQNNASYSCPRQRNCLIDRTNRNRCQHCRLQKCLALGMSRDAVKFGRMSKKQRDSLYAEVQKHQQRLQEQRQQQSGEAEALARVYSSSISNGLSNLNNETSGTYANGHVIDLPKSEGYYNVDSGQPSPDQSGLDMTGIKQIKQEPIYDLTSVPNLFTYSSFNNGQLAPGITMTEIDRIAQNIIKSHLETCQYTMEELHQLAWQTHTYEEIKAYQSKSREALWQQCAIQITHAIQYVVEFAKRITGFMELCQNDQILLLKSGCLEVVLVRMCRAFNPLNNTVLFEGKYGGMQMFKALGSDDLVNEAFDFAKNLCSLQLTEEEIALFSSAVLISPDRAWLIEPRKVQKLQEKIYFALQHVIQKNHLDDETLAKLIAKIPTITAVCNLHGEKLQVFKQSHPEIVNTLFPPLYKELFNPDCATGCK
Outline: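 In this TRANS-format test, human HepG2 cells express chimeric NR-Gal4 fusion proteins driving GAL4-UAS reporters. After 24 h dosing, reporter transcripts are measured by fluorescent RT-PCR/capillary electrophoresis, with DMSO as negative control.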

[5] = target: Retinoic acid receptor RXR-alpha (Homo sapiens) (UniProt P19793); experiment: ATG_RXRa_TRANS: Attagene TRANS-FACTORIAL HepG2 Assay for human Retinoid X Receptor alpha (RXRa) (AID 2283012)
Sequence of Retinoic acid receptor RXR-alpha (Homo sapiens) (P19793 whole entry, looked up, the tested form may be a part): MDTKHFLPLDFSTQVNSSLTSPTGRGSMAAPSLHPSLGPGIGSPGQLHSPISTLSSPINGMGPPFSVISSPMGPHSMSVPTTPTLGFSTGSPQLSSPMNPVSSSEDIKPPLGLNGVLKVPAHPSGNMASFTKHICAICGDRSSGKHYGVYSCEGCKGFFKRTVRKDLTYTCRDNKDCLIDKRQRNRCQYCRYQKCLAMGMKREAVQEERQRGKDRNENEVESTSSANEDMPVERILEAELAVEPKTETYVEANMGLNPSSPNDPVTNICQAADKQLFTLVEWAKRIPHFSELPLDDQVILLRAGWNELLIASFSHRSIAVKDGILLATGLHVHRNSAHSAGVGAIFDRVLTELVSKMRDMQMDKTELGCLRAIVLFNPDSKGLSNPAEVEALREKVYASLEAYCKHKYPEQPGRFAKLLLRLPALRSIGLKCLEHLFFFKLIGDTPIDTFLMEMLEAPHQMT
Outline: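 Cells (HepG2) carried transiently transfected GAL4-responsive reporter units. Following a 24 h chemical incubation, reporter mRNA induction was read via RT-PCR fragment analysis; DMSO served as negative control and baseline.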

[6] = target: human Retinoid X Receptor beta (RXRb), RXRB (gene 6257) (UniProt P28702); experiment: ATG_RXRb_TRANS: Attagene TRANS-FACTORIAL HepG2 Assay for human Retinoid X Receptor beta (RXRb) (AID 2283013)
Sequence of human Retinoid X Receptor beta (RXRb), RXRB (gene 6257) (P28702 whole entry, looked up): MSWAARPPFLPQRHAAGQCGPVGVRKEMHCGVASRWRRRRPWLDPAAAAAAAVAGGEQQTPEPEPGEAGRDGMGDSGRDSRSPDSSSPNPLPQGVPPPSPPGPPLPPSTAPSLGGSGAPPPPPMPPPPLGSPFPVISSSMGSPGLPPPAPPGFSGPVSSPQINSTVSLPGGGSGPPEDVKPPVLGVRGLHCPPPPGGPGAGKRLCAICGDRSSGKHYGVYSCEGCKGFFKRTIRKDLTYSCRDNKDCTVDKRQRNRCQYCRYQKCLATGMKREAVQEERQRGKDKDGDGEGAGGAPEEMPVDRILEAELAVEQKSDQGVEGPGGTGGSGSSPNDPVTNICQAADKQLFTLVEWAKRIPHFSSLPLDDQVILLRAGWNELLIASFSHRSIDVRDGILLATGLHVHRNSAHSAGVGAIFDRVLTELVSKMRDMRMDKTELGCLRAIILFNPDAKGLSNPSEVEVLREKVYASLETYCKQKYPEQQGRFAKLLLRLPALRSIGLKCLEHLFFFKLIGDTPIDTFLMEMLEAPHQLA
Outline: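 Multiplexed TRANS reporter assay in HepG2; 24 h dosing; reporter mRNA by RT-PCR/CE fluorescence; gain-of-signal relative to DMSO.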

[7] = target: human Thyroid Receptor alpha (THRa1), THRA (gene 7067) (UniProt P10827); experiment: ATG_THRa1_TRANS: Attagene TRANS-FACTORIAL HepG2 Assay for human Thyroid Receptor alpha (THRa1) (AID 2283014)
Sequence of human Thyroid Receptor alpha (THRa1), THRA (gene 7067) (P10827 whole entry, looked up, the tested form may be a part): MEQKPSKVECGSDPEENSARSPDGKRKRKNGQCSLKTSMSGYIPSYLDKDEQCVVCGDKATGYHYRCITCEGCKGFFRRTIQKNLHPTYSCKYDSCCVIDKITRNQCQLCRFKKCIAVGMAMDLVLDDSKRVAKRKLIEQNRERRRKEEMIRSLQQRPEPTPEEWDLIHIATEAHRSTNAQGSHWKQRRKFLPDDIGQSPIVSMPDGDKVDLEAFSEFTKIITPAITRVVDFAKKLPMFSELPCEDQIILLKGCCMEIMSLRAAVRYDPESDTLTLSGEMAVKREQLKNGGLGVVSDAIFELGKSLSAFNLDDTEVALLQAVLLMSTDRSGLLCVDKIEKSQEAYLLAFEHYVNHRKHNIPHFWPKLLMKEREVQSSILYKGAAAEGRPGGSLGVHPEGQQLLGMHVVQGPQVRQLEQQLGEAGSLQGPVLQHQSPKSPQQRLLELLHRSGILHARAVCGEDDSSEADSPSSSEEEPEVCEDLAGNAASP
Outline: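 Transient HepG2 transfection, NR-Gal4 chimera driving GAL4-UAS reporters; 24 h compound exposure; total RNA, oligo(dT) RT, PCR, fluorescent primer extension, capillary electrophoresis. Upward direction vs DMSO control.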

[8] = read-out: E-selectin (Homo sapiens) (UniProt P16581); experiment: BSK_3C_Eselectin: BioMAP Diversity Plus: 3C Assay for Eselectin Biomarker Activity (AID 2283015; active means hit-call score of the fitted dose curve at least 0.9, where 1 is the maximum; inactive means score below 0.9;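 further: cell surface E-selectin protein quantified by ELISA 24 h after dosing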); settings: primary human endothelial cells (HUVEC); actives raise or lower the signal
Outline: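 HUVEC, 3C stimulation; compound exposure 24 h; E-selectin by ELISA; gain- or loss-of-signal fitted bidirectionally vs DMSO baseline.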

[9] = read-out: Interleukin-1 alpha (IL1a), IL1A (gene 3552); experiment: BSK_BE3C_IL1a: BioMAP Diversity Plus: BE3C Assay for Interleukin-1 alpha (IL1a) Biomarker Activity (AID 2283016; active means hit-call score of the fitted dose curve at least 0.9, where 1 is the maximum; inactive means score below 0.9); settings: primary human bronchial epithelial cells; actives raise or lower the signal
Outline: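 Cultures of primary human bronchial epithelial cells receive test chemical. After 24 h, IL-1a is quantified by ELISA, while parallel wells are fixed in TCA and SRB-stained for total protein. Changes in either direction are fitted relative to DMSO.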

[10] = read-out: Monocyte Chemoattractant Protein-1 (MCP1), CCL2 (gene 6347); experiment: BSK_3C_MCP1: BioMAP Diversity Plus: 3C Assay for Monocyte Chemoattractant Protein-1 (MCP1) Biomarker Activity (AID 2283017; active means hit-call score of the fitted dose curve at least 0.9, where 1 is the maximum; inactive means score below 0.9); settings: primary human endothelial cells (HUVEC); actives raise or lower the signal
Outline: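 HUVEC, 3C system; 24 h chemical exposure; MCP-1 by ELISA; bidirectional curve fit vs DMSO baseline.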

[11] = read-out: Monocyte Chemoattractant Protein-1 (MCP1), CCL2 (gene 6347); experiment: BSK_4H_MCP1: BioMAP Diversity Plus: 4H Assay for Monocyte Chemoattractant Protein-1 (MCP1) Biomarker Activity (AID 2283018; active means hit-call score of the fitted dose curve at least 0.9, where 1 is the maximum; inactive means score below 0.9); settings: primary human endothelial cells (HUVEC); actives raise or lower the signal
Outline: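 Readout: MCP-1 ELISA on compound-treated HUVEC, sampled 24 h post-dosing. Baseline and negative control DMSO; bidirectional fit. Overt toxicity checked alongside by sulforhodamine B protein staining at time of biomarker measurement.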

[12] = read-out: Human Leukocyte Antigen - DR isotype (HLADR), HLA-DRA (gene 3122); experiment: BSK_3C_HLADR: BioMAP Diversity Plus: 3C Assay for Human Leukocyte Antigen - DR isotype (HLADR) Biomarker Activity (AID 2283019; active means hit-call score of the fitted dose curve at least 0.9, where 1 is the maximum; inactive means score below 0.9); settings: primary human endothelial cells (HUVEC); actives raise or lower the signal
Outline: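 HUVEC, 3C stimulation, 24 h post-dose; HLA-DR by ELISA; bidirectional curve fit vs DMSO baseline; gain or loss of signal scored.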

[13] = read-out: Interleukin-8 (IL8), CXCL8 (gene 3576); experiment: BSK_3C_IL8: BioMAP Diversity Plus: 3C Assay for Interleukin-8 (IL8) Biomarker Activity (AID 2283020; active means hit-call score of the fitted dose curve at least 0.9, where 1 is the maximum; inactive means score below 0.9); settings: primary human endothelial cells (HUVEC); actives raise or lower the signal
Outline: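 Human vascular endothelial cells (umbilical vein) in the 3C system; IL-8 level detected by ELISA at 24 h post-dose, with DMSO as baseline.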

[14] = read-out: Monokine induced gamma interferon (MIG), CXCL9 (gene 4283); experiment: BSK_3C_MIG: BioMAP Diversity Plus: 3C Assay for Monokine induced gamma interferon (MIG) Biomarker Activity (AID 2283021; active means hit-call score of the fitted dose curve at least 0.9, where 1 is the maximum; inactive means score below 0.9); settings: primary human endothelial cells (HUVEC); actives raise or lower the signal
Outline: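 After 24 h of treatment, human umbilical vein endothelial cultures (3C system) had their MIG biomarker level determined by ELISA, with DMSO serving as negative control.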

[15] = target: human Vitamin D Receptor (VDR), VDR (gene 7421) (UniProt P11473); experiment: ATG_VDR_TRANS: Attagene TRANS-FACTORIAL HepG2 Assay for human Vitamin D Receptor (VDR) (AID 2283022)
Sequence of human Vitamin D Receptor (VDR), VDR (gene 7421) (P11473 whole entry, looked up, the tested form may be a part): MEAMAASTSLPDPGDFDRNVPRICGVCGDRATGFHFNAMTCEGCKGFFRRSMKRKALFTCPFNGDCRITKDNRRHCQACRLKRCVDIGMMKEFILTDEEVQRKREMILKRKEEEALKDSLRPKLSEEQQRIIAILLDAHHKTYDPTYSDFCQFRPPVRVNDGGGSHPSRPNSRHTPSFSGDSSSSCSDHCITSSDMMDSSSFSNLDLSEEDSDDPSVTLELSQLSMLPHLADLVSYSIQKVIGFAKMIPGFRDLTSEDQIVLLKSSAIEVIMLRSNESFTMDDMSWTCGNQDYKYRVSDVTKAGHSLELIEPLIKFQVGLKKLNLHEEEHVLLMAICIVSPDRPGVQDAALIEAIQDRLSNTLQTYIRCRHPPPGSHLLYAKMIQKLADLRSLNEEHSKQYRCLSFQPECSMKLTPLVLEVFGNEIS
Outline: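 RT-PCR/capillary electrophoresis read-out of reporter mRNA induction in transiently transfected HepG2; 24 h dosing; chimeric NR-Gal4 (TRANS format); gain-of-signal fit against DMSO baseline.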

[16] = target: Retinoic acid receptor alpha (Homo sapiens) (UniProt P10276); experiment: ATG_RARa_TRANS: Attagene TRANS-FACTORIAL HepG2 Assay for human Retinoic Acid Receptor alpha (RARa) (AID 2283005)
Outline: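 HepG2 transiently transfected with multiplex GAL4-UAS reporter units including a human RARa–GAL4 chimera; 24 h compound exposure. Reporter mRNA quantified by RT-PCR, 6-FAM labeling and capillary electrophoresis; gain of signal versus DMSO.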

[17] = BSK_3C_Proliferation: Cell Proliferation Assessment in the BioMAP Diversity Plus: 3C Assay (AID 2283006; active means hit-call score of the fitted dose curve at least 0.9, where 1 is the maximum; inactive means score below 0.9); settings: primary human endothelial cells (HUVEC)
Outline: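 Proliferation of human vascular endothelial primary cells after 48 h dosing, quantified as SRB-stained protein at 560 nm relative to DMSO.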

[18] = target: human RAR-related Orphan Receptor gamma (RORg), RORC (gene 6097) (UniProt P51449); experiment: ATG_RORg_TRANS: Attagene TRANS-FACTORIAL HepG2 Assay for human RAR-related Orphan Receptor gamma (RORg) (AID 2283011)
Sequence of human RAR-related Orphan Receptor gamma (RORg), RORC (gene 6097) (P51449 whole entry, looked up, the tested form may be a part): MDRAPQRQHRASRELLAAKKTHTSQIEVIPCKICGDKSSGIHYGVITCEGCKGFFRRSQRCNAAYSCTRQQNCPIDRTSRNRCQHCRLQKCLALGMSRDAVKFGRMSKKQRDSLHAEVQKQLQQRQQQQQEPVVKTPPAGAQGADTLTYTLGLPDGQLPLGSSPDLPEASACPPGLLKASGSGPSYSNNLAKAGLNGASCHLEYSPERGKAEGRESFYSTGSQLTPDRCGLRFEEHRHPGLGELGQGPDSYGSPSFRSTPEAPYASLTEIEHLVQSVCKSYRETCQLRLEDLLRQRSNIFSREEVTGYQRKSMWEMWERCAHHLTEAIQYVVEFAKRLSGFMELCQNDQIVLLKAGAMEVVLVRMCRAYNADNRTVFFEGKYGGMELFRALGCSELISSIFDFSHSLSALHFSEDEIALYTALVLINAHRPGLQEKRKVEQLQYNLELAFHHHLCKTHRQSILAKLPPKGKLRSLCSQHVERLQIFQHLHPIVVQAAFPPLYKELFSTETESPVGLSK
Outline: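 Transient MRTU transfection of HepG2 (TRANS format, exogenous NR-Gal4 chimera). 24 h dosing. Total RNA → oligo(dT) RT → PCR → 6-FAM labelling → HpaI cut → CE. Gain vs DMSO.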

[19] = target: human Retinoic Acid Receptor gamma (RARg), RARG (gene 5916) (UniProt P13631); experiment: ATG_RARg_TRANS: Attagene TRANS-FACTORIAL HepG2 Assay for human Retinoic Acid Receptor gamma (RARg) (AID 2283009)
Sequence of human Retinoic Acid Receptor gamma (RARg), RARG (gene 5916) (P13631 whole entry, looked up, the tested form may be a part): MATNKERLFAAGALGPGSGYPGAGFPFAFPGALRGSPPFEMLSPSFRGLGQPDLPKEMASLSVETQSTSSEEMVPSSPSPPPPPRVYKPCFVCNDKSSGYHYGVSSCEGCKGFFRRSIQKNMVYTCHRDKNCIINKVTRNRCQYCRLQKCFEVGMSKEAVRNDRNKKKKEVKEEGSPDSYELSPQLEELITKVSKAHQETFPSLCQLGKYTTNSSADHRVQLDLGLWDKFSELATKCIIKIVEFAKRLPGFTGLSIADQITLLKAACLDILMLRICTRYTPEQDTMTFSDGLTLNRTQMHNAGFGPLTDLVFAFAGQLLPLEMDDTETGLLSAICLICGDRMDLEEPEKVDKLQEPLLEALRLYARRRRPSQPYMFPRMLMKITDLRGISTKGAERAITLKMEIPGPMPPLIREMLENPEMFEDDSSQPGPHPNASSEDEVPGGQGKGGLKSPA
Outline: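 HepG2, RARg-GAL4 TRANS system, 24 h exposure; reporter mRNA by RT-PCR + CE fluorescence; increase over DMSO.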

Measured: AC50

Sequence of E-selectin (Homo sapiens) (P16581 whole entry, looked up): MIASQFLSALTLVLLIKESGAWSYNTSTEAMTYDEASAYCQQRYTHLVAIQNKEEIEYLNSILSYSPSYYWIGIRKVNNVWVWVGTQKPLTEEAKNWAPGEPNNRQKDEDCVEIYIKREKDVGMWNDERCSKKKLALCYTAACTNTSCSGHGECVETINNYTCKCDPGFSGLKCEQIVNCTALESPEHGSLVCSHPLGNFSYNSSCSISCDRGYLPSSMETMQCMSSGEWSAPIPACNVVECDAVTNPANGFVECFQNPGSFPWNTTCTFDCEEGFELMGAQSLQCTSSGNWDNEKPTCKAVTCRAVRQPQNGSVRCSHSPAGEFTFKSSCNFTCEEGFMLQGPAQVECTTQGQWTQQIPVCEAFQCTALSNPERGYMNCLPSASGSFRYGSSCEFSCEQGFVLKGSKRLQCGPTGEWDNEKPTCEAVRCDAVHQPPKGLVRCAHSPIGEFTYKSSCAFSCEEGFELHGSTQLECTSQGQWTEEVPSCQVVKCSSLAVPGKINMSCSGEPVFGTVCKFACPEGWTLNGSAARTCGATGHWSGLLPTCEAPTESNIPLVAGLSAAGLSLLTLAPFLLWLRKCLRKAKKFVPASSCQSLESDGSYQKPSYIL

CCC(C)(C)C1CCC(O)CC1 (stereo not given)
active: [6] 58.7 µM [middle of 4 runs]
not listed: [16] | [17] | [18] | [19]
inactive: all other assays above

CCCCCCC(=O)O
inactive: [2] | [3] | [5] | [7] | [8] | [9] | [10] | [13] | [14] | [15]

CN(C)C=O
active: [5] 4.99 µM | [6] 740 nM
inactive: [2] | [16] | [17] | [18] | [8] | [9] | [10] | [13] | [14]

CCCCCCCCCCCCc1ccccc1S(=O)(=O)O
active: [3] 3.52 µM | [6] 9100 nM | [9] 14.3 µM
not listed: [1] | [4] | [7] | [11] | [12] | [17]
inactive: all other assays above

N#C[C@@H]1CC(F)(F)CN1C(=O)CNC1CC2CCC(C1)N2c1ncccn1 (stereo not given in full)
active: [10] 4.85 µM | [12] 2.58 µM | [13] 7.55 µM
inactive: [2] | [3] | [4] | [18] | [5] | [6] | [8] | [9] | [14]

O=C1OC2(c3ccccc31)c1cc(Br)c(O)c(Br)c1Oc1c2cc(Br)c(O)c1Br
inactive: [1] | [16] | [3] | [19] | [4] | [18] | [6] | [7] | [15]
active: [3] 8.91 µM

COCC(C)O (stereo not given)
inactive: [2] | [6] | [7] | [8] | [9] | [10] | [13] | [14] | [15]

Cc1cc(C)c(O)c(C)c1
not listed: [1] | [4] | [5] | [7] | [11] | [15]
inactive: all other assays above

CCCCCCCC(=O)O
not listed: [1] | [11] | [12] | [16] | [17] | [18] | [19]
inactive: all other assays above
